Assay outcomes from PubChem BioAssay.
Hits are enriched below; roughly 2% of the tested compounds scored in any of these assays.
E-sel TNF inh – blocks E-selectin expression induced by TNF alpha | HUVEC TNFa-induced E-selectin immunofluorescence, high content | inhibition, % at 2 µM | 0.71% of 120,000 active;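 active = inhibition above the batch mean plus 3 SD, and confirmed as a hit on visual image review, cut at about 43% in these data; inconclusive = passes the inhibition cutoff but fails visual image review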;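 also: 0% = TNF-stimulated DMSO wells and 100% = unstimulated control wells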
PLAP act – activators of human placental alkaline phosphatase; P05187; purified PLAP enzyme, luminescent substrate read-out; hits give high values; activation fold at 20 µM; 1.2% of 96,000 active; in the data active = activation fold above about 2
Target sequence (P05187 whole entry, looked up): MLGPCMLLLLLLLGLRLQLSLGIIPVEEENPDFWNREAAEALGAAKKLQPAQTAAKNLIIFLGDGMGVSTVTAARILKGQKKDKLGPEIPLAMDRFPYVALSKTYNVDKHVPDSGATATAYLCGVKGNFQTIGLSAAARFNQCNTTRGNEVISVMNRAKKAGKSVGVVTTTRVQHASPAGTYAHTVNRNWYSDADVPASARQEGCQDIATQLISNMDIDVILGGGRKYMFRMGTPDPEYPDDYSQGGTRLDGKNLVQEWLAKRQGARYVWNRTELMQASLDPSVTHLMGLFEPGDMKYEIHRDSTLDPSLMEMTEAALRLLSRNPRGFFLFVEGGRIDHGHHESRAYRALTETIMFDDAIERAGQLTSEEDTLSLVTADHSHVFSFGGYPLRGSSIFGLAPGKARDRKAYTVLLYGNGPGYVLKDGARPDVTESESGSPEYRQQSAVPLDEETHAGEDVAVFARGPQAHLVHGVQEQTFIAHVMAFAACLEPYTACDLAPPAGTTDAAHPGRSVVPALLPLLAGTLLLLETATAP
F-actin modifier – cytoskeleton assembly modification | HUVEC TNFa F-actin phalloidin imaging, high content | inhibition, % at 2 µM | 0.18% of 91,000 active;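 active = inhibition above the batch mean plus 3 SD and confirmed as a hit by visual image inspection, cut at about 30% in these data, passing the limit was not always enough; inconclusive = above the inhibition threshold but rejected on visual inspection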
VCAM1 TNFa inh – reduces TNF alpha induced VCAM1 expression in HUVEC | HUVEC TNFa-induced VCAM-1 immunofluorescence, high-content imaging | AID 802 | inhibition, % at 2 µM | 0.48% of 95,000 active;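 active = inhibition above the batch mean plus 3 SD, with images confirmed as a hit by eye, cut at about 37% in these data; inconclusive = inhibition above that limit but hit not confirmed in images; inactive = inhibition not above that limit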;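 also: 0% = TNF-stimulated DMSO wells and 100% = unstimulated control wells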
TNFa cytotox – HUVEC cytotoxicity counter-screen, TNF alpha stimulated. HUVEC TNFalpha-stimulated, Hoechst cell count, imaging. cell count reduction, % at 2 µM. 0.17% of 93,000 active. AID 848;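 active = cell count reduction exceeding the screen mean by over 5 SD, scaled to untreated wells per plate, cut at about 78% in these data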;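 also: cells counted after 24 h of TNF alpha exposure following the 1 h pretreatment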
Numbers without * were called inactive; u = inconclusive; x = no result shown.

SMILES	E-sel TNF inh	PLAP act	F-actin modifier	VCAM1 TNFa inh	TNFa cytotox
Cn1c(NC(=O)COc2ccccc2)cc(=O)n(C)c1=O	8	1.2	-8	12	-1
CC(=O)Nc1ccc(C(=O)OCC(=O)/C(C#N)=C(\C)N)cc1	-31	x	x	x	x
[2H]c1c([2H])c([2H])c(-c2nc(N3CCCCCC3)sc2C(=O)c2ccccc2)c([2H])c1[2H]	-40	0.9	31	2	-25
CCCOc1ccc(/C(O)=C2/C(=O)C(=O)N(CCCn3ccnc3)C2c2ccco2)cc1 (centres undefined)	100*	1.4	-11	11	-12
CC1=C(C#N)C(Nc2cccc(C)n2)(C(F)(F)F)C(=O)N1 (centres undefined)	x	1.1	-29	91*	82*
CC(C)(C)NS(=O)(=O)c1cc(C(=O)Nc2sccc2C#N)ccc1Cl	28	x	x	x	x
Cc1noc(C)c1S(=O)(=O)N1CCC2(CC1)OCCO2	-4	1.1	-14	88*	95*
Cc1ccc(C(=O)N2CCN(Cc3ccc4c(c3)OCO4)CC2)o1	15	1	-20	8	25
CCOc1ccc2[nH]c(C)c(CN3CCCCC3)c(=O)c2c1	x	0.9	-2	11	9
CCC1(CC)N=C(c2ccccc2)C(=S)N1	-6	x	x	x	x
Cc1noc(C)c1CSc1nnc2cc(C)c3ccccc3n12	x	1	x	x	x
C=CCc1cccc(/C=N/NC(=O)CNc2ccccc2)c1O	-6	1.1	-5	10	-2
COc1ccc(NC2=NCC(=O)N2c2ccccc2)c(OC)c1	x	1	-53	-25	42
O=C(CSc1ncnc2c1oc1ccccc12)N1CCN(c2ccccc2)CC1	-6	x	-6	3	4
O=C(C1CCN(S(=O)(=O)c2cccc3cccnc23)CC1)N1CCN(c2ccc(Cl)cc2)CC1	x	1.5	-10	13	54
O=C(CSc1ncccn1)NCc1ccccc1Cl	60*	1.1	13	13	-31
CC(C)(C)OC(=O)NCC(=O)N1CCC(C(=O)O)CC1	69*	0.8	18	11	-21
CCCCCc1ccc(-c2ccc(=O)[nH]n2)cc1	29	0.7	-47	79*	18
O=C(CN(C(=O)Cn1nnc(-c2ccccc2F)n1)c1cccc2c1CCCC2)NCc1ccccc1	x	x	4	4	-20
COc1ccc(C(NC(C)=O)c2ccc3cccnc3c2O)c(OC)c1 (centres undefined)	x	2.4*	x	x	x
CC(C)(C)c1cc(/C=N/NC(=O)Cc2nc3ccccc3[nH]2)cc(C(C)(C)C)c1O	-2	2*	-3	-6	0
COc1ccc(Nc2cc(C(=O)NCCCN3CCN(C)CC3)c3ccccc3n2)cc1OC	2	x	x	x	x
Cc1ccc(NC(=O)c2ccc(OC(=O)CCN3C(=O)c4ccccc4C3=O)cc2)cc1	44*	1	-9	0	6
CCCn1nc([N+](=O)[O-])c(C(C#N)c2nc3ccccc3s2)c(Cl)c1=O (centres undefined)	-10	1.2	-25	51*	-13
O=C(O)c1ccc2c3c(ncnc13)-c1ccccc1C2=O	x	1	x	x	x
SMILES	E-sel TNF inh	PLAP act	F-actin modifier	VCAM1 TNFa inh	TNFa cytotox
CCOC(=O)C(CC)n1nc(C)n2c(cc3sccc32)c1=O (centres undefined)	46*	1	x	x	x
COc1cccc(NC2=NC3(CCCCC3)N=C(N)N2)c1	2	2.8*	-10	21	-20
COCCCNS(=O)(=O)c1ccc(Oc2ncc(C(F)(F)F)cc2Cl)cc1	8	1.1	-19	21	-21
O=C(CCSc1ccccc1)Nc1ccc(OCc2ccccc2)cc1	44	0.9	-14	-31	-45
CCOC(=O)N1CCN(C(=O)/C(=C/c2ccc(Br)cc2)NC(=O)c2ccc(OC)cc2)CC1	6	x	x	x	x
O=C1CC(N2CCOCC2)C(=O)N1Cc1ccc(N2CCCC2=O)cc1 (centres undefined)	-12	1.1	-17	-3	-15
CCn1cc(S(=O)(=O)CC(=O)NC2CCCCC2)c2ccccc21	x	1	-6	-2	0
CCc1ccc(NC(=O)CCn2c(=O)oc3ccccc32)cc1	x	1	x	x	100*
Cc1nc2c(sc3nc4c(cc32)COC(C)(C)C4)c(=O)o1	81*	1.5	-1	-1	-1
CCCCSc1nc(C)[nH]c1[N+](=O)[O-]	26	0.8	17	0	-15
Cc1ccc2nc(NC(=O)/C=C/c3ccc4c(c3)OCO4)sc2c1	-19	x	x	x	x
C/C(=N\NC(=O)C1CCCN(S(=O)(=O)c2ccccc2)C1)c1ccncc1 (centres undefined)	-39	1.1	9	5	5
O=C(COc1ccc(S(=O)(=O)N2CCCC2)cc1Cl)NC1CCCC1	29	1.1	10	17	-6
C=CCc1cccc(/C=N/NC(=O)CCCNc2ccc(C)cc2)c1O	69*	x	x	x	x
CCOC(=O)c1ccc(-n2c(=S)sc3c(=O)[nH]c(C)nc32)cc1	-16	0.9	12	87*	-8
O=C(Nc1ccc2nc(-c3ccccn3)[nH]c2c1)C1CCCCC1	-34	2.3*	-14	2	-2
CC(C)CC(=O)NC(NCC1CCCO1)C(Cl)(Cl)Cl (centres undefined)	x	1.1	1	5	-16
O=C(O)C(=O)/C(=C\c1ccccc1)c1ccc2ccccc2n1	91*	1	6	2	-9
COC(=O)C1CCN(C(=O)COC(=O)c2n[nH]c3ccccc23)CC1	-1	x	x	x	x
CN(CC(=O)NC(c1ccccc1)c1ccccc1)Cc1nc2ccccc2c(=O)[nH]1	-25	4.9	-17	-8	-19
O=C(Cn1cccc1C(=O)c1ccccc1)NCCN1CCOCC1	-1	x	u	82*	44
N#Cc1nc(COc2ccc(Br)cc2)oc1NCCCn1ccnc1	-2	2.2*	-44	6	0
O=C1CC(c2ccccc2)SC(N(c2ccccc2)c2ccccc2)=N1 (centres undefined)	62*	x	x	x	x
COc1ccc(NC(=O)/C(Cl)=C(/Cl)S(=O)Cc2ccccc2Cl)cn1 (centres undefined)	100*	x	x	x	x
CC(C)Cn1c(N)c(C(=O)NCC2CCCO2)c2nc3ccccc3nc21 (centres undefined)	14	2*	1	13	-20
SMILES	E-sel TNF inh	PLAP act	F-actin modifier	VCAM1 TNFa inh	TNFa cytotox
CN(C)c1ccc(C(=O)c2ccc(O)cc2O)cc1	-6	x	-13	22	-4
CCOC(=O)Cc1c(C)nc2c(-c3ccccc3)c[nH]n2c1=O	96*	1.3	x	x	x
Cc1ccc(NC2=CC(=O)OC(C)C2)cc1 (centres undefined)	12	1.5	15	4	3
CCCCOC(=O)c1ccc(NC(=O)CSCc2n[nH]c(=O)[nH]2)cc1	24	2.1*	-13	7	-18
CCOc1cc2[nH]c(=O)n(CCCN3CCCC3=O)c(=O)c2cc1OCC	46*	1	8	15	-11
COc1cccc(CN2CCNC(=O)C2CC(=O)NCCOc2cccnc2)c1 (centres undefined)	-21	x	x	x	x
CCn1c2ccccc2c2cc(NC(=O)C(C)Oc3ccc(OC)cc3)ccc21 (centres undefined)	-18	1	-6	-4	-21
O=C(NC(Cc1c[nH]c2ccccc12)C(=O)O)c1ccco1 (centres undefined)	7	1.1	u	u	100*
